# According to PubChem BioAssay (NCI):
# The panel holds about 83,000 compounds, 20% with a hit somewhere; the sample as a whole holds those more often.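 Cells were grown in 96-well plates and exposed to the test compound at a single concentration for 48 hours; results are reported as percent growth, with values below 10 considered active.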 Values without a mark were called inactive. Activity calls are given as the source filed them.
# Columns and labels:
# Experiment in all cases: NCI-60 one-dose screen, 48 h (100 = growth as untreated, 0 = no growth, -100 = all killed)
# HCT-15 colon = conditions: 10 µM unless noted
# HT29 colon = conditions: 10 µM unless noted
# SNB-75 CNS = conditions: 10 µM unless noted
# SNB-19 CNS = conditions: 10 µM unless noted
# U251 CNS = conditions: 10 µM unless noted
# PC-3 prostate = conditions: 10 µM unless noted
# SK-MEL-5 melanoma = conditions: 10 µM unless noted
# UACC-62 melanoma = conditions: 10 µM unless noted
# LOX IMVI melanoma = conditions: 10 µM
# SK-MEL-28 melanoma = conditions: 10 µM unless noted
# EKVX NSCLC = conditions: 10 µM unless noted
# UO-31 renal = conditions: 10 µM unless noted
# TK-10 renal = conditions: 10 µM unless noted
# ACHN renal = conditions: 10 µM unless noted
# CAKI-1 renal = conditions: 10 µM unless noted
# A498 renal = conditions: 10 µM unless noted
# CCRF-CEM leukemia = conditions: 10 µM unless noted
# MOLT-4 leukemia = conditions: 10 µM unless noted
# SN12C renal = conditions: 10 µM unless noted
# SK-MEL-2 melanoma = conditions: 10 µM unless noted
SMILES,growth (HCT-15 colon),growth (HT29 colon),growth (SNB-75 CNS),growth (SNB-19 CNS),growth (U251 CNS),growth (PC-3 prostate),growth (SK-MEL-5 melanoma),growth (UACC-62 melanoma),growth (LOX IMVI melanoma),growth (SK-MEL-28 melanoma),growth (EKVX NSCLC),growth (UO-31 renal),growth (TK-10 renal),growth (ACHN renal),growth (CAKI-1 renal),growth (A498 renal),growth (CCRF-CEM leukemia),growth (MOLT-4 leukemia),growth (SN12C renal),growth (SK-MEL-2 melanoma)
COc1ccc(/C=C2/C(=O)ON=C2C)cc1,112%,99.2%,106%,106%,98.6%,97.6%,103%,90.3%,99.4%,106%,109%,99%,96.5%,118%,102%,100%,105%,107%,–,–
NC(=S)Nc1ccc2c(c1)Cc1ccccc1-2,95.7%,87.8%,73.8%,87.7%,83.7%,71%,88.9%,77.3%,91.4%,103%,–,55.2%,121%,91.7%,92.1%,110%,70.5%,88.7%,89.4%,–
[Cl-].[Rh+3].c1ccc(-c2ccnc3c2ccc2c(-c4ccccc4)ccnc23)cc1.c1ccc(-c2ccnc3c2ccc2c(-c4ccccc4)ccnc23)cc1.c1ccc(-c2ccnc3c2ccc2c(-c4ccccc4)ccnc23)cc1,106%,99%,102%,57.5%,30.8%,75.5%,-38.1% (active),97.7%,88.7%,–,81.1%,51.4%,107%,93.6%,86.1%,–,–,104%,85.8%,95.9%
CN(C)c1ccc(/C=C/c2cc[n+](C)c(/C=C/c3ccc(N(C)C)cc3)c2)cc1,19.5%,-7.82% (active),22.3%,27%,15.3%,3.98% (active),-95.6% (active),12.3%,12.3%,20.6%,–,-11.4% (active),0.183% (active),–,-4.63% (active),-10.3% (active),–,-26.5% (active),13.5%,–
O=C1C=CC(=O)c2c(O)c(CO)c(CO)c(O)c21,37.8%,60%,55.9%,103%,105%,25.6%,73.8%,93.3%,73.5%,–,105%,75.5%,107%,95.3%,93.4%,120%,78.5%,86.6%,101%,119%
COc1cc(/C=C/C(=O)CC(=O)/C=C/c2ccc(O)c(OC)c2)ccc1O,13.8%,-20.3% (active),7.11% (active),48.2%,18.5%,36.8%,71%,53.5%,8.79% (active),–,67.6%,13%,69.7%,72.9%,64.3%,101%,5.28% (active),31.4%,79%,81.1%
O=Nc1ccc2ccccc2c1O,66.5%,46.8%,120%,97.6%,55.9%,44.9%,47.6%,27.1%,7.44% (active),83.8%,64.1%,79.8%,9.55% (active),–,78.1%,95.3%,64.5%,91.2%,42.4%,–
O=C(O)c1cc2c(s1)C(=O)c1sccc1C2=O,-59.3% (active),65.8%,-91.6% (active),-2.34% (active),30.4%,56.5%,-100% (active),51%,-72.5% (active),–,101%,-43.1% (active),115%,80.1%,107%,103%,–,72.3%,-46.9% (active),15.5%
CC1(C)CCCC2=C1C(=O)N(SC(Cl)(Cl)Cl)C2=O,85.9%,93.5%,96.9%,91.2%,93.8%,89.5%,98%,96.1%,83.9%,99.4%,–,79.1%,88.2%,82.9%,92.4%,120%,40.5%,21%,93.4%,–
COC(=O)Nc1nc2ccc(C3(c4ccc(F)cc4)OCCO3)cc2[nH]1,25.9%,0.785% (active),10.3%,89.1%,13.9%,14.8%,21.2%,53.3%,45.2%,48.1%,–,55.4%,47.2%,41.9%,40.8%,4.58% (active),5.57% (active),21.8%,–,–
S=C1SCN(Cc2cccs2)CN1Cc1cccs1,96.6%,97.2%,86.2%,96.5%,95.6%,96.2%,94%,94%,93%,109%,–,88.8%,90.7%,–,99.4%,95.7%,70.9%,100%,98.7%,–
CC(=O)Nc1ccc(C(=O)CCl)cc1,6.54% (active),8.26% (active),84.3%,82.5%,86.3%,92.9%,107%,81.3%,-53.6% (active),69.6%,–,54.2%,43.8%,-58% (active),38.6%,99.8%,-49.9% (active),73.6%,–,–
Cc1cc(=O)oc2cc(O)cc(O)c12,108%,107%,98.2%,104%,107%,100%,99.5%,102%,–,101%,–,83.5%,97.8%,–,94.6%,117%,107%,99.8%,102%,107%
CCOc1ccc(C(CN2CCOCC2)C(C)=O)cc1OC (configuration not stated),54.2%,107%,85.9%,103%,95.9%,101%,93.6%,93.6%,–,102%,96.2%,75.4%,49.8%,79.6%,-89.9% (active),92.2%,52.7%,87.2%,86.6%,111%
O=[N+]([O-])c1ccc(Oc2ccccc2Cl)c([N+](=O)[O-])c1,77%,90.2%,83.2%,95.7%,88.4%,97.1%,95.1%,–,44.2%,103%,104%,81.9%,98.7%,100%,82.7%,84.7%,57.8%,22.7%,90.4%,88.6%
CCC1C[N+]2=C(c3cc(OC)c(OC)cc3CC2)c2c1cc1n2CCc2cc(OC)c(OC)cc2-1 (configuration not stated),87.9%,41%,24.5%,33.8%,22.7%,17.4%,-46.8% (active),–,41.7%,32.8%,57.9%,90.3%,82.9%,96.9%,87%,75%,52.1%,41.5%,32.7%,-1.15% (active)
O=C1C=CC(O)=CC1=P(c1ccccc1)(c1ccccc1)c1ccccc1,96.2%,103%,84.2%,94.9%,92.3%,91.6%,95.7%,83.7%,–,102%,93.8%,71.8%,96.3%,99.2%,86.2%,58.6%,86.9%,101%,89.4%,–
Cc1ccc(Nc2ccc(O)c3c2C(=O)c2c(O)ccc(Nc4ccc(C)cc4)c2C3=O)cc1,94.8%,106%,99.4%,91.6%,99.8%,90.7%,91.7%,105%,–,112%,–,82.7%,–,100%,92.9%,97.4%,95.5%,109%,106%,118%
CC1(O)CCCCCC1,102%,110%,86.3%,97.6%,101%,103%,101%,100%,–,106%,–,82.6%,99.5%,103%,101%,75.3%,92.7%,92.8%,99.9%,105%
O=C(CCl)N1c2ccccc2Sc2c1ccc1ccccc21,39%,69.4%,60.2%,88.9%,63.8%,70.6%,84.5%,78%,–,111%,96.1%,70.4%,119%,78.7%,80.7%,110%,6.54% (active),12%,–,82.7%
